We go through 56 molecules from PubChem BioAssay AID720504 (National Center for Advancing Translational Sciences (NCATS), 2013).

Out of some 360,000 compounds screened, about 10,000 (2.8%) were called active. About 4% were inconclusive and are not listed. Calls come from the whole dose curve; as a rule, active = well fitted inhibition curve with a large enough effect; inconclusive = small, poorly fitted or top-dose-only effect; inactive = flat fitted curve, though single readings scatter. Only a selection was taken, and actives are over-represented in it overall.
% is set by controls: 0 for no effect and ±100 for the full control effect; potency is the fitted concentration of half-maximal effect.

Sequence of Serine/threonine-protein kinase PLK1 (Homo sapiens) (P53350 whole entry, looked up, the tested form may be a part): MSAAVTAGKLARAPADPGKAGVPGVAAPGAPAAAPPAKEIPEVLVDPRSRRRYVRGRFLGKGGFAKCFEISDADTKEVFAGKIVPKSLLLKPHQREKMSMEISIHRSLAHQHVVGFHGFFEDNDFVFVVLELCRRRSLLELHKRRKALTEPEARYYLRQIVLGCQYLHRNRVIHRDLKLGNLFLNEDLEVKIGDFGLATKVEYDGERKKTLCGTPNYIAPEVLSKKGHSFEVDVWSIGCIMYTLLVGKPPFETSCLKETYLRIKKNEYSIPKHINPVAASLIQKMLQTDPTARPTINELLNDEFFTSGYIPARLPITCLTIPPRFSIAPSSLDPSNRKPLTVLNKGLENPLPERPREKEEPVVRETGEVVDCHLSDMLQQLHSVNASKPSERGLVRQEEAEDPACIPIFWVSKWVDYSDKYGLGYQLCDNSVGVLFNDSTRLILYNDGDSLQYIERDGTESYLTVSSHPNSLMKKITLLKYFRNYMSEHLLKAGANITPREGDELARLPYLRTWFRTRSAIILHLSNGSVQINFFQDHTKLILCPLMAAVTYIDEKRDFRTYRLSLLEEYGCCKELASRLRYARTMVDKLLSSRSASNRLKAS

The assay concerns the target Serine/threonine-protein kinase PLK1 (Homo sapiens) (UniProt P53350). Briefly: qHTS for Inhibitors of PLK1-PDB (polo-like kinase 1 - polo-box domain): Primary Screen. For max response, negative = inhibition: series mostly up to about 57 µM. Note: nearly all actives have a fitted effect of over 65% in size. Conditions: Plk1 PBD binding of FITC phosphopeptide, fluorescence polarization. For orientation: Quantitative high-throughput screening tests each substance at several concentrations.
As for `Cc1ccccc1NC(=O)CSC(=O)c1ccccc1`, the Potency is 10.6 µM (active).
With `COc1ccc(S(=O)(=O)NC(=O)C2(C)CCN2C(=O)COc2ccc(Cl)cc2)cc1` (stereo unspecified), the max response, negative = inhibition was -3.35% (inactive).
On to `O=C1NC[C@H](CCCCN2C[C@H](Cc3ccc(O)cc3)N(CCc3ccccc3)C(=O)C2=O)N(CCc2ccccc2)C1=O`, for which the max response, negative = inhibition is -1.17% (inactive).
As to `O=C(NCCO)c1cccc(-c2cccc3nccn23)c1`, the max response, negative = inhibition was -13.3% (inactive).
Turning to `CCOC(=O)NNC(=O)c1ccc(Cl)cc1`, the max response, negative = inhibition is -5.54% (inactive).
On the same count and under the same terms, the figure for `Nc1nc(SCC(=O)Nc2ccc(Cl)c([N+](=O)[O-])c2)n[nH]1` is -3.6% (inactive); for `CCCCC(=O)N(C)c1c(CC)nc2c(OCc3ccc(S(C)(=O)=O)cc3)cccn12` it is -6.21% (inactive).
`CC1(C(=O)Nc2cccc(Oc3ccccc3)c2)CCN1Cc1ccccc1Cl` (stereo unspecified): the max response, negative = inhibition was -5.84% (inactive).
Consider `O=C(CSc1cccc2cccnc12)N/N=C/c1cccnc1`, for which the Potency was 7.52 µM (active).
On to `NNC(=O)c1cnn(-c2ccccc2)c1C(F)(F)F`, for which the max response, negative = inhibition is -2.55% (inactive).
Consider `O=C(NC(=S)Nc1ccccc1C(=O)O)c1ccc(-c2ccc(Br)cc2)o1`, for which the Potency is 13.4 µM (active).
On to `CCN(CC)S(=O)(=O)c1cccc(-c2n[nH]c(=S)n2/N=C/c2ccc(C(=O)OC)cc2)c1`, for which the Potency was 10.6 µM (active).
In the case of `S=c1[nH]nc(-c2cccs2)n1/N=C/c1cn(-c2ccccc2)nc1-c1ccc(Cl)cc1`, the max response, negative = inhibition was -14.4% (inactive).
Same read-out and setting: the figure for `COc1cccc(NC(=O)N(C)C[C@@H]2Oc3ncc(Br)cc3C(=O)N([C@@H](C)CO)C[C@H]2C)c1` is -14.8% (inactive).
As to `COC(=O)c1ccc(NC(=O)C23CC4CC(C2)CC(n2cnc(Cl)n2)(C4)C3)cc1`, the Potency is 23.8 µM (active).
On to `COc1ccc(N2C(=O)CC(Sc3n[nH]c(-c4ccc(C)cc4)n3)C2=O)cc1` (stereo unspecified), for which the Potency is 18.9 µM (active).
As to `C1=C(CCNc2ncnc3c2cnn3-c2ccccc2)CCCC1`, the Potency was 3.36 µM (active).
For the molecule `CC1(C(=O)NS(=O)(=O)c2ccc(C#N)cc2)CCN1C(=O)CC1CCCC1` (stereo unspecified), the max response, negative = inhibition is 1.71% (inactive).
For the molecule `COC(=O)C(NS(=O)(=O)c1ccc(F)cc1)c1ccccc1` (stereo unspecified), the max response, negative = inhibition was -18.8% (inactive).
As to `CCn1c(=S)sc2c(=O)n(CC(=O)Nc3cccc(Br)c3)c(C)nc21`, the max response, negative = inhibition was 5.75% (inactive).
For the molecule `O=C(Nc1nc(-c2ccco2)c(-c2ccco2)s1)c1ccco1`, the max response, negative = inhibition was -24.5% (inactive).
The same measure, in the same setting: the figure for `O=C1NC(c2ccc(-c3ccccc3[N+](=O)[O-])o2)C(C(=O)c2ccc(Cl)cc2)C(O)(C(F)(F)F)N1` (stereo unspecified) is -5.49% (inactive); for `CCOC(=O)C1CCCN(C(=O)c2cc(-c3cccs3)oc2C)CC1` (stereo unspecified) it is -3.67% (inactive).
Consider `Cc1ccnc(SC2CC(=O)N(c3ccccc3)C2=O)n1` (stereo unspecified), for which the max response, negative = inhibition is -15.5% (inactive).
`C=CCOc1ccc(/C=N/n2cncn2)cc1OC`: the max response, negative = inhibition was -1.5% (inactive).
For the molecule `Cc1ccc(-n2c(C)cc(C(=O)CN3C(=O)C(=O)N(C4CCCC4)C3=O)c2C)cc1`, the Potency was 26.7 µM (active).
Take `Cc1cccc(C)c1NC(=O)C(c1cccc2ccccc12)n1c(=O)c(-c2ccco2)nc2ccccc21` (stereo unspecified): the max response, negative = inhibition is -15.3% (inactive).
Still for that read-out and setting: the figure for `Cc1ccnc(NS(=O)(=O)c2ccc(NC(=O)c3oc4ccccc4c3C)cc2)n1` is -5.87% (inactive); for `CCc1ccc([C@@H]2CC(=O)[C@@H]3CN(S(=O)(=O)c4ccc(C)cc4)[C@H](c4ccc(Cl)cc4)C[C@@H]3N2S(=O)(=O)c2ccc(C)cc2)cc1` it is 3.16% (inactive).
The same measure, in the same setting: with `OC[C@@H]1CN(Cc2ccc(Cl)cc2)C[C@H](n2cnc3c(NCc4ccncc4)ncnc32)O1` the figure was -6.44% (inactive); with `CCOC(=O)C1(C)CCCN(C(=O)c2ccc(F)c(Cl)c2)C1` (stereo unspecified), -9.56% (inactive).
Same read-out and setting: the figure for `FC(F)(F)Oc1ccccc1C(c1nnnn1C1CCCCC1)N1CCN(C/C=C/c2ccccc2)CC1` (stereo unspecified) is -10.7% (inactive); for `Cc1ccccc1NC(=O)c1cc(S(=O)(=O)Nc2cccc(C(=O)O)c2)ccc1Cl` it is 4.03% (inactive); for `O=S1(=O)CC(N2CCC(Cc3ccccc3)CC2)CN1Cc1ccccc1` (stereo unspecified) it is -4.73% (inactive).
Consider `Cc1nc2ccccc2c(=O)n1CCCn1ccnc1`, for which the Potency is 21.2 µM (active).
Consider `OC(c1ccc(Cl)cc1)c1ncc(-c2ccc(Cl)cc2)[nH]1` (stereo unspecified), for which the max response, negative = inhibition was 5.29% (inactive).
The same measure, in the same setting: with `CCc1nc2c(OCC(=O)C(C)(C)C)cccn2c1N(C)C(=O)c1ccccc1F` the figure was -11% (inactive); with `COC(=O)c1ccc(NC(=S)NN2CCOCC2)cc1`, -1.75% (inactive); with `CCOC(=O)C(C)n1cnc2c(nnn2-c2cccc(OC)c2)c1=O` (stereo unspecified), 1.99% (inactive).
Regarding `COc1ccc(S(=O)(=O)NC(=O)C2(C)CCN2C(=O)c2ccccc2CCc2ccccc2)cc1` (stereo unspecified), the max response, negative = inhibition was -9.6% (inactive).
Regarding `CC(C)CN1C(=O)CN(S(C)(=O)=O)CC1(C)C(=O)NCc1ccccc1` (stereo unspecified), the max response, negative = inhibition was 4.65% (inactive).
`Cc1ccc(S(=O)(=O)N2CC(=O)Nc3ccccc32)cc1C`: the max response, negative = inhibition is -4.98% (inactive).
As to `Cc1cccc(N2C(=O)SC(SC(=Nc3ccccc3)Nc3ccccc3)C2=O)c1` (stereo unspecified), the Potency was 15 µM (active).
In the case of `Cc1ccc(-n2c(SCC(=O)N/N=C/C=C/c3ccccc3[N+](=O)[O-])nc3ccccc3c2=O)cc1`, the max response, negative = inhibition was 1.55% (inactive).
Regarding `O=C1OCCC1=COCCCCOC=C1CCOC1=O`, the max response, negative = inhibition is 1.79% (inactive).
Consider `O=C(CCC(=O)OCc1ccc(Cl)cc1)Nc1ccccc1`, for which the max response, negative = inhibition was -4.01% (inactive).
With `O=C(Cn1cnc2c(OCc3ccccc3)ncnc21)NCc1nc2ccccc2[nH]1`, the Potency was 21.2 µM (active).
Regarding `CCCn1c(C)cc(C(=O)COC(=O)c2c(C)nn(-c3ccccc3)c2C)c1C`, the max response, negative = inhibition was 0.347% (inactive).
The same measure, in the same setting: with `O=C(NCc1ccc(F)cc1)c1cc(C2CCCCN2C(=O)C2CCCCC2)on1` (stereo unspecified) the figure was 2.6% (inactive).
The same measure, in the same setting: the figure for `Cc1cc(C)c(C=NNc2nc3c([nH]2)c(=O)n(C)c(=O)n3C)c(C)c1` is -11.3% (inactive).
`O=S(=O)(c1ccc2ccccc2c1)N1CCN(S(=O)(=O)N2CCOCC2)CC1`: the max response, negative = inhibition was -4% (inactive).
For `Cn1c(SCC(=O)Nc2nccs2)nnc1-c1cccnc1`, the max response, negative = inhibition was -6.93% (inactive).
Consider `c1ccc(CSc2nnc(-c3ccco3)c(-c3ccco3)n2)cc1`, for which the Potency was 11.2 µM (active).
Regarding `CC(=O)c1cccc(NC(=S)N2CCCC2)c1`, the max response, negative = inhibition was -6.15% (inactive).
On the same count and under the same terms, the figure for `COc1cccc(-c2cc3nc(NCCOc4ccccc4Cl)n(C)c(=O)c3s2)c1` is -5.38% (inactive).
As to `CCOC(=O)C(=O)Nc1nc(-c2ccccc2)c(CC)s1`, the max response, negative = inhibition is -16.3% (inactive).
